# In PubChem BioAssay AID1159580 (chemical genetic matrix, 2015):
# The campaign covered roughly 5,500 compounds. About 2,000 (36%) were called active. Roughly 18% stayed inconclusive and do not appear here. The list shows a part of the results. Unmarked numbers belong to inactive results. Rule as the data show it: active = normalized growth mostly below about 0.91 (no sharp cut-off); inconclusive = no clear call, values can overlap the other calls; inactive = mostly above about 0.92.
# Assay: chemical genetic growth profiling, strain panel (AID 1159580);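 also: tested at 20 µM; growth read once vehicle control cultures reached saturation at 30 °C; 1 = growth at the plate median or of vehicle wells; lower values mean less growth of the strain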
# Conditions: growth OD
# [1] = S. cerevisiae deletion strains, locus YDL101C, strain DUN1, active compounds read low
# [2] = S. cerevisiae deletion strains, locus YHR030C, strain SLT2, active compounds read low
smiles,measurement,setting,value
O=S(=O)(NCCc1ccncc1)c1cc(C(F)(F)F)cc(C(F)(F)F)c1,normalized growth,"S. cerevisiae deletion strains, locus YAL013W, strain DEP1, active compounds read low",1
same,normalized growth,"S. cerevisiae deletion strains, locus YBR229C, strain ROT2, active compounds read low",0.988
same,normalized growth,"S. cerevisiae deletion strains, locus YCL061C, strain MRC1, active compounds read low",0.963
same,normalized growth,[1],0.966
same,normalized growth,"S. cerevisiae deletion strains, locus YDR150W, strain NUM1, active compounds read low",0.913
same,normalized growth,"S. cerevisiae deletion strains, locus YEL061C, strain CIN8, active compounds read low",1
same,normalized growth,"S. cerevisiae deletion strains, locus YGR078C, strain PAC10, active compounds read low",0.987
same,normalized growth,[2],1.01
same,normalized growth,"S. cerevisiae deletion strains, locus YHR087W, strain rtc3, active compounds read low",1.07
same,normalized growth,"S. cerevisiae deletion strains, locus YJL187C, strain SWE1, active compounds read low",1.01
same,normalized growth,"S. cerevisiae deletion strains, locus YJR043C, strain POL32, active compounds read low",0.964
same,normalized growth,"S. cerevisiae deletion strains, locus YJR075W, strain HOC1, active compounds read low",1.02
same,normalized growth,"S. cerevisiae deletion strains, locus YKL190W, strain CNB1, active compounds read low",1.01
same,normalized growth,"S. cerevisiae deletion strains, locus YLR039C, strain RIC1, active compounds read low",0.976
same,normalized growth,"S. cerevisiae deletion strains, locus YLR058C, strain SHM2 (second series), active compounds read low",1
same,normalized growth,"S. cerevisiae deletion strains, locus YLR085C, strain ARP6, active compounds read low",1.05
same,normalized growth,"S. cerevisiae deletion strains, locus YLR262C, strain YPT6, active compounds read low",1.03
same,normalized growth,"S. cerevisiae deletion strains, locus YML094W, strain GIM5, active compounds read low",1.02
same,normalized growth,"S. cerevisiae deletion strains, locus YMR219W, strain ESC1, active compounds read low",0.993
same,normalized growth,"S. cerevisiae deletion strains, locus YMR263W, strain SAP30, active compounds read low",1.01
same,normalized growth,"S. cerevisiae deletion strains, locus YNL128W, strain TEP1, active compounds read low",0.989
same,normalized growth,"S. cerevisiae deletion strains, locus YNL153C, strain GIM3, active compounds read low",0.994
same,normalized growth,"S. cerevisiae deletion strains, locus YNL298W, strain CLA4 (second series), active compounds read low",0.986
same,normalized growth,"S. cerevisiae deletion strains, locus YNL322C, strain KRE1, active compounds read low",1
same,normalized growth,"S. cerevisiae deletion strains, locus YNR030W, strain Alg12, active compounds read low",1.03
same,normalized growth,"S. cerevisiae deletion strains, locus YOL006C, strain TOP1, active compounds read low",0.976
same,normalized growth,"S. cerevisiae deletion strains, locus YPL055C, strain LGE1, active compounds read low",1.02
same,normalized growth,"S. cerevisiae deletion strains, locus YPL241C, strain CIN2, active compounds read low",0.98
same,normalized growth,"S. cerevisiae deletion strains, locus YPR135W, strain CTF4, active compounds read low",0.942
same,normalized growth,"S. cerevisiae strains, strain wild type, active compounds read low",0.979
O=S(=O)(NCc1cc(Cl)cc(Cl)c1)c1cc(C(F)(F)F)cc(C(F)(F)F)c1,normalized growth,"S. cerevisiae deletion strains, locus YAR019C, strain CDC15, active compounds read low",1
same,normalized growth,"S. cerevisiae deletion strains, locus YBL105C, strain PKC1, active compounds read low",0.994
same,normalized growth,"S. cerevisiae deletion strains, locus YBR135W, strain CKS1, active compounds read low",0.998
same,normalized growth,"S. cerevisiae deletion strains, locus YBR136W, strain MEC1, active compounds read low",0.998
same,normalized growth,"S. cerevisiae deletion strains, locus YBR160W, strain CDC28, active compounds read low",0.998
same,normalized growth,"S. cerevisiae deletion strains, locus YDL017W, strain CDC7, active compounds read low",0.998
same,normalized growth,"S. cerevisiae deletion strains, locus YDL028C, strain MPS1, active compounds read low",0.994
same,normalized growth,[1],0.994
same,normalized growth,"S. cerevisiae deletion strains, locus YDL108W, strain KIN28, active compounds read low",0.997
same,normalized growth,"S. cerevisiae deletion strains, locus YDL132W, strain cdc53, active compounds read low",0.987
same,normalized growth,"S. cerevisiae deletion strains, locus YDL214C, strain PRR2, active compounds read low",0.935
same,normalized growth,"S. cerevisiae deletion strains, locus YDR052C, strain DBF4, active compounds read low",0.996
same,normalized growth,"S. cerevisiae deletion strains, locus YDR054C, strain cdc34, active compounds read low",0.985
same,normalized growth,"S. cerevisiae deletion strains, locus YDR226W, strain ADK1, active compounds read low",0.992
same,normalized growth,"S. cerevisiae deletion strains, locus YDR477W, strain SNF1, active compounds read low",0.912
same,normalized growth,"S. cerevisiae deletion strains, locus YER123W, strain YCK3, active compounds read low",0.907
same,normalized growth,"S. cerevisiae deletion strains, locus YER133W, strain GLC7, active compounds read low",0.928
same,normalized growth,"S. cerevisiae deletion strains, locus YFL009W, strain cdc4, active compounds read low",0.992
same,normalized growth,"S. cerevisiae deletion strains, locus YFL029C, strain CAK1, active compounds read low",1
same,normalized growth,"S. cerevisiae deletion strains, locus YFR003C, strain YPI1, active compounds read low",0.996
same,normalized growth,"S. cerevisiae deletion strains, locus YFR019W, strain FAB1, active compounds read low",0.902
same,normalized growth,"S. cerevisiae deletion strains, locus YFR028C, strain CDC14, active compounds read low",0.997
same,normalized growth,"S. cerevisiae deletion strains, locus YGR040W, strain KSS1, active compounds read low",0.894
same,normalized growth,"S. cerevisiae deletion strains, locus YGR052W, strain FMP48, active compounds read low",0.878
same,normalized growth,"S. cerevisiae deletion strains, locus YGR092W, strain DBF2, active compounds read low",0.881
same,normalized growth,[2],0.621 (active)
same,normalized growth,"S. cerevisiae deletion strains, locus YHR079C, strain IRE1, active compounds read low",0.835
same,normalized growth,"S. cerevisiae deletion strains, locus YHR082C, strain KSP1, active compounds read low",0.896
same,normalized growth,"S. cerevisiae deletion strains, locus YHR205W, strain SCH9, active compounds read low",0.908
same,normalized growth,"S. cerevisiae deletion strains, locus YIL147C, strain SLN1, active compounds read low",0.996
same,normalized growth,"S. cerevisiae deletion strains, locus YJL095W, strain BCK1, active compounds read low",0.875
same,normalized growth,"S. cerevisiae deletion strains, locus YJL128C, strain PBS2, active compounds read low",0.923
same,normalized growth,"S. cerevisiae deletion strains, locus YJL157C, strain FAR1, active compounds read low",0.926
same,normalized growth,"S. cerevisiae deletion strains, locus YJR016C, strain ILV3, active compounds read low",0.995
same,normalized growth,"S. cerevisiae deletion strains, locus YJR066W, strain TOR1 (second series), active compounds read low",0.947
same,normalized growth,"S. cerevisiae deletion strains, locus YJR066W, strain TOR1, active compounds read low",0.955
same,normalized growth,"S. cerevisiae deletion strains, locus YKL048C, strain ELM1, active compounds read low",0.954
same,normalized growth,"S. cerevisiae deletion strains, locus YKL067W, strain YNK1, active compounds read low",0.961
same,normalized growth,"S. cerevisiae deletion strains, locus YKL101W, strain HSL1, active compounds read low",0.907
same,normalized growth,"S. cerevisiae deletion strains, locus YKL193C, strain SDS22, active compounds read low",0.998
same,normalized growth,"S. cerevisiae deletion strains, locus YKL203C, strain TOR2, active compounds read low",0.982
same,normalized growth,"S. cerevisiae deletion strains, locus YLR113W, strain HOG1, active compounds read low",0.803 (active)
same,normalized growth,"S. cerevisiae deletion strains, locus YLR133W, strain CKI1, active compounds read low",0.918
same,normalized growth,"S. cerevisiae deletion strains, locus YLR403W, strain SFP1, active compounds read low",0.939
same,normalized growth,"S. cerevisiae deletion strains, locus YML070W, strain DAK1, active compounds read low",0.915
same,normalized growth,"S. cerevisiae deletion strains, locus YMR001C, strain CDC5, active compounds read low",0.996
same,normalized growth,"S. cerevisiae deletion strains, locus YMR205C, strain PFK2 (second series), active compounds read low",0.954
same,normalized growth,"S. cerevisiae deletion strains, locus YMR277W, strain FCP1, active compounds read low",0.996
same,normalized growth,"S. cerevisiae deletion strains, locus YNL006W, strain LST8, active compounds read low",0.991
same,normalized growth,"S. cerevisiae deletion strains, locus YNL020C, strain ARK1, active compounds read low",0.899
same,normalized growth,"S. cerevisiae deletion strains, locus YNL161W, strain CBK1, active compounds read low",0.999
same,normalized growth,"S. cerevisiae deletion strains, locus YNL183C, strain NPR1, active compounds read low",1.01
same,normalized growth,"S. cerevisiae deletion strains, locus YNL207W, strain RIO2, active compounds read low",1
same,normalized growth,"S. cerevisiae deletion strains, locus YNL222W, strain SSU72, active compounds read low",0.996
same,normalized growth,"S. cerevisiae deletion strains, locus YNL307C, strain MCK1 (second series), active compounds read low",0.765
same,normalized growth,"S. cerevisiae deletion strains, locus YOL078W, strain AVO1, active compounds read low",0.997
same,normalized growth,"S. cerevisiae deletion strains, locus YOL136C, strain PFK27, active compounds read low",0.895
same,normalized growth,"S. cerevisiae deletion strains, locus YOR061W, strain CKA2, active compounds read low",0.935
same,normalized growth,"S. cerevisiae deletion strains, locus YOR119C, strain RIO1, active compounds read low",0.982
same,normalized growth,"S. cerevisiae deletion strains, locus YOR231W, strain MKK1, active compounds read low",0.933
same,normalized growth,"S. cerevisiae deletion strains, locus YOR329C, strain SCD5, active compounds read low",0.995
same,normalized growth,"S. cerevisiae deletion strains, locus YPL031C, strain PHO85, active compounds read low",0.897
same,normalized growth,"S. cerevisiae deletion strains, locus YPL153C, strain RAD53, active compounds read low",0.912
same,normalized growth,"S. cerevisiae deletion strains, locus YPL204W, strain HRR25, active compounds read low",0.888
same,normalized growth,"S. cerevisiae deletion strains, locus YPL209C, strain IPL1, active compounds read low",0.997
same,normalized growth,"S. cerevisiae deletion strains, locus YPL256C, strain CLN2, active compounds read low",0.87
same,normalized growth,"S. cerevisiae deletion strains, locus YPR025C, strain CCL1, active compounds read low",0.995
same,normalized growth,"S. cerevisiae deletion strains, locus YPR106W, strain ISR1, active compounds read low",0.997
same,normalized growth,"S. cerevisiae deletion strains, locus YPR111W, strain DBF20, active compounds read low",0.989
same,normalized growth,"S. cerevisiae deletion strains, strain NNK1, active compounds read low",0.988
same,normalized growth,"S. cerevisiae deletion strains, strain TSCII, active compounds read low",0.999
